These results are taken from PubChem BioAssay (NCATS).

Assay [1] can be described thus: Primary qHTS for inhibitors of La Crosse Virus (LACV) - induced cell death in SH-SY5Y cells (AID 1508616).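 Further: top concentration of the series differs between compounds; higher means more rescue of cells from virus-induced death.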 The following applies: SH-SY5Y LACV cytopathicity rescue, ATP luminescence, 6 d; series mostly up to 4.29 µM. The method in brief:
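Cytopathicity rescue screen: compounds pinned onto SH-SY5Y cells, which are then infected with LACV (MOI 0.01) and held 6 days at 37C. Percent activity is scaled between infected DMSO control and uninfected DMSO control.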
In general terms: In qHTS, concentration-response curves come from the screen itself.

The target in assay [2] is Calcium and integrin-binding protein 1 (Homo sapiens) (UniProt Q99828). The assay is described as follows: Primary qHTS for Identification of Calcium Integrin Binding Protein 1 (CIB1) Competitor (AID 1508620). Further: top concentration of the series differs between compounds. Particulars: CIB1-GST / FITC-alphaIIb peptide fluorescence polarization; series mostly up to 114 µM. The method in brief: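 Fluorescence polarization competition: GST-tagged CIB1 (1 uM final) preincubated with compound 15 min at room temperature, then FITC-labelled alphaIIb peptide (100 nM final) added. After 15 min at room temperature, polarization read at Ex 480/Em 540.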

Assay [3] is described as follows: Primary qHTS for small molecule stabilizers of the endoplasmic reticulum resident proteome: Secreted ER Calcium Modulated Protein (SERCaMP) assay (AID 1508630). The following applies: SH-SY5Y GLuc-SERCaMP (Gaussia luciferase released on ER calcium loss) secretion, thapsigargin, luminescence; series mostly up to 38.4 µM. The procedure, abridged:
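The SH-SY5Y reporter protocol was run at 3 concentrations up to 38.3 uM (primary) or 11 concentrations (follow-up): 16 h compound, 100 nM thapsigargin for 4 h, then extracellular luciferase luminescence.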

Assay [4] is described as follows: A High-Content qHTS Against Drug Library for the Identification of Small Molecules that Inhibit DYT1 Early Onset Primary Dystonia-Associated Cell Pathology (AID 1645839; calls by dose curve). Particulars: HEK293 Flp-In EGFP-delE TorsinA, punctate imaging, 48 h; series mostly up to 46.1 µM. The procedure, abridged: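 Cells were seeded and left for 24 h, then dosed with compound alongside tetracycline induction of mutant EGFP-TorsinA. They were incubated for 48 h, fixed in 4% paraformaldehyde, permeabilized and imaged for mislocalization (%pathology) and cell count.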

In assay [5] the target is Cytochrome P450 2D6 (Homo sapiens) (UniProt P10635). Description: Cytochrome P450 family 2 subfamily D member 6 (CYP2D6) small molecule antagonists: luciferase biochemical (cell-free) qHTS assay (AID 1645840; active means well fitted curve in the direction sought with a large enough effect in the repeat runs; an effect the other way counts as inactive or inconclusive; further: nearly all actives have a fitted effect of over 55% in size; further: potency means the concentration at half of the fitted maximal effect). The following applies: P450-Glo CYP2D6 enzyme, luciferin luminescence, 1 h; series mostly up to 57.4 µM. The procedure, abridged:
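P450-Glo CYP2D6 system: proluciferin substrate converted by enzyme to luciferin, read by luminescence proportional to activity. Enzyme-substrate mix with compound 10 min at room temperature, then NADPH regeneration 1 h before detection reagent.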

The nature of assay [6]: Primary qHTS for inhibitors of nuclear receptor binding SET domain protein 2 (NSD2) in an isogenic RCH-ACV NSD2 p.E1099K mutant (9B) (AID 1645876). Further: nearly all actives have a fitted effect of over 70% in size. Further: potency means the concentration at half of the fitted maximal effect. Particulars: RCH-ACV NSD2 E1099K (9B) viability, CellTiter-Glo, 72 h; series mostly up to 44.9 µM.
The nature of assay [7]: Primary qHTS for inhibitors of nuclear receptor binding SET domain protein 2 (NSD2) in an RCH-ACV wild type WT cells (2C) (AID 1645877). Further: nearly all actives have a fitted effect of over 70% in size. Further: potency means the concentration at half of the fitted maximal effect. The following applies: RCH-ACV (leukaemia line) NSD2 WT (2C) viability, CellTiter-Glo, 72 h; series mostly up to 44.9 µM.
In assay [8] the target is Cytochrome P450 2C9 (Homo sapiens) (UniProt P11712). Description: Cytochrome P450 family 2 subfamily C member 9 (CYP2C9) small molecule antagonists: luciferase biochemical (cell-free) qHTS assay (AID 1645842; active means well fitted curve in the direction sought with a large enough effect in the repeat runs; an effect the other way counts as inactive or inconclusive; further: nearly all actives have a fitted effect of over 55% in size; further: potency means the concentration at half of the fitted maximal effect). The following applies: P450-Glo CYP2C9 enzyme assay, luciferin luminescence; series mostly up to 57.4 µM. The method in brief: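 P450-Glo CYP2C9 system: proluciferin substrate with enzyme in mix containing 0.4% BSA, 10 min at room temperature, then NADPH regeneration solution added and incubated 1 h at 37C. Detection reagent stopped reaction; luminescence read after 20 min as RLU.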

Where “and” joins values, the source holds several entries; their conditions need not be identical. Equal values may be shown once. Results filed as inconclusive are left out. Calls of active or inactive are those of the source. Unless noted, the call rests on the fitted dose curve; in most records, active means well fitted curve in the direction sought with a large enough effect; inconclusive means small, poorly fitted or top-dose-only effect, or another doubt; inactive means no such curve, though single readings can be large; an effect the other way counts as inactive or inconclusive.

Cytochrome P450 2D6 (Homo sapiens), sequence (P10635 whole entry, looked up): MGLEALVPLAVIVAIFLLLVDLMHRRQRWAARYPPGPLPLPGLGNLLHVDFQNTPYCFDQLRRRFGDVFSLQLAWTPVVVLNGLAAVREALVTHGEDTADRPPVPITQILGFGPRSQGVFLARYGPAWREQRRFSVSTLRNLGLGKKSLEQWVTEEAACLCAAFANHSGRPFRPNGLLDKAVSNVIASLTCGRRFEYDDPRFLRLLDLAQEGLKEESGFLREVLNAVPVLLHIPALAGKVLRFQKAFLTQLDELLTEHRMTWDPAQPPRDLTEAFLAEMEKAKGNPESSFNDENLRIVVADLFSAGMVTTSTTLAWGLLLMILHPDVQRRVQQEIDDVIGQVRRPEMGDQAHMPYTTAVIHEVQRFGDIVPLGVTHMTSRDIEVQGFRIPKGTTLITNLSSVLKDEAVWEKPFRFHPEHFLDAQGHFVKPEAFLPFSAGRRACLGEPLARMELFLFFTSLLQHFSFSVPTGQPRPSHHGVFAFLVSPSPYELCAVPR
Calcium and integrin-binding protein 1 (Homo sapiens), sequence (Q99828 whole entry, looked up): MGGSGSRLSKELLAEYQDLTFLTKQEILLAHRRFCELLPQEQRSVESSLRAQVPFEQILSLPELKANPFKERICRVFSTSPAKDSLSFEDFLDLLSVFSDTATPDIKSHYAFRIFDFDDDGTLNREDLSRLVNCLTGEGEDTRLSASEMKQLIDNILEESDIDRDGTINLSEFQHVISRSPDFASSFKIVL
Cytochrome P450 2C9 (Homo sapiens), sequence (P11712 whole entry, looked up): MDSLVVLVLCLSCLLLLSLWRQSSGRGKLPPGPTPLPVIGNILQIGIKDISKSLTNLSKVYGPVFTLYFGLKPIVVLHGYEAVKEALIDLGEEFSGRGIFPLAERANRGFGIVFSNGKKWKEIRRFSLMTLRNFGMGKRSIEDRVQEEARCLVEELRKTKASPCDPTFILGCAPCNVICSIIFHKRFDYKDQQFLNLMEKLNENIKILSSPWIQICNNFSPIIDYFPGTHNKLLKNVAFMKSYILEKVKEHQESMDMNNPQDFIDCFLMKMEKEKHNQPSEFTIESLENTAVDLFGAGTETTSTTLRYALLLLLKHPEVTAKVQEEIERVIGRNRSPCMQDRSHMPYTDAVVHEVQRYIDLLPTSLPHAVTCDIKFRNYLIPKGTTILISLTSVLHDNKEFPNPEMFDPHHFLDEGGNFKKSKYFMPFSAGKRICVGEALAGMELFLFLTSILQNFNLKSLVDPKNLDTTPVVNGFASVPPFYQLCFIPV

On to `C=C1C[C@H]2[C@@H]3C=C(C)C4=CC(=O)CC[C@]4(C)[C@H]3CC[C@]2(C)[C@@]1(OC(C)=O)C(C)=O`, for which the Potency entry in assay [1], in assay [2], in assay [3], in assay [4] and in assay [5] was “inactive” each time. The Potency was 23.7 µM (active) in assay [6] and 4220 nM (active) in assay [7].

`CCCC(=O)O[C@]1(C(=O)CO)CC[C@H]2[C@@H]3CCC4=CC(=O)CC[C@]4(C)[C@H]3[C@@H](O)C[C@@]21C`: the Potency entry in assay [1], in assay [2], in assay [3], in assay [4], in assay [5] and in assay [8] was “inactive” each time. Further, the Potency in assay [7] was 29.9 nM (active).

For the compound `CC1(C)OC[C@@H](COC(=O)CCc2ccc(OC[C@@H](O)CNCCNC(=O)N3CCOCC3)cc2)O1`, the Potency result in assay [1], in assay [2], in assay [3], in assay [4], in assay [5] and in assay [8] was “inactive” each time. For the same compound, the Potency entry in assay [6] and in assay [7] was “inactive” in each case.

On to `Cc1c(C(N)=O)cc([N+](=O)[O-])cc1[N+](=O)[O-]`, for which the Potency entry in assay [1], in assay [2], in assay [3], in assay [4], in assay [5] and in assay [8] was “inactive” throughout. Besides, the Potency result in assay [6] and in assay [7] was “inactive” throughout.

For `C[C@H]1C[C@H]2[C@@H]3CCC4=CC(=O)C=C[C@]4(C)[C@@]3(Cl)[C@@H](O)C[C@]2(C)[C@@]1(O)C(=O)CO`, the Potency entry in assay [1], in assay [2], in assay [3] and in assay [4] was “inactive” in each case. In addition, the Potency is 15.5 µM (active) in assay [5], 17.4 µM (active) in assay [8] and 4.7 nM (active) in assay [7].

`CN=C(NC#N)Nc1ccc(C2=NNC(=O)CC2C)cc1` (stereo unspecified): the Potency result in assay [1], in assay [2], in assay [3], in assay [4], in assay [5] and in assay [8] was “inactive” each time. The Potency result in assay [6] and in assay [7] was “inactive” in each case.

As to `COc1cc2c(cc1OC)[C@@H]1CC(=O)[C@@H](CC(C)C)CN1CC2`, the Potency result in assay [1], in assay [2], in assay [3], in assay [4], in assay [6] and in assay [7] was “inactive” throughout. Also, the Potency in assay [8] was 15.5 µM (active).

For `CCCN1CCCC[C@H]1C(=O)Nc1c(C)cccc1C`, the Potency result in assay [1], in assay [2], in assay [3], in assay [4], in assay [8] and in assay [6] was “inactive” throughout. In assay [7], the Potency result was “inactive”. In addition, the Potency in assay [5] was 4.9 µM (active).

On to `C[C@]12CCC(=O)C=C1CC[C@H]1[C@@H]3CC[C@](O)(C(=O)CO)[C@@]3(C)C[C@H](O)[C@@]12F`, for which the Potency entry in assay [1], in assay [2], in assay [3], in assay [4], in assay [5] and in assay [8] was “inactive” throughout. Moreover, the Potency in assay [7] was 10.6 nM (active).

With `Cc1cc(=O)n(-c2ccccc2)n1C`, the Potency entry in assay [1], in assay [2], in assay [3], in assay [4], in assay [5] and in assay [6] was “inactive” throughout. In addition, the Potency result in assay [7] was “inactive”.

With `CC(=O)OCC(=O)[C@@]12N=C(C)O[C@@H]1C[C@H]1[C@@H]3CCC4=CC(=O)C=C[C@]4(C)[C@H]3[C@@H](O)C[C@@]12C`, the Potency result in assay [1], in assay [2], in assay [3], in assay [4], in assay [5] and in assay [8] was “inactive” each time. In addition, the Potency in assay [7] is 150 nM (active) and 417 nM (active).
